Sampled rows, rich in hits. Any-hit rate of the full collection: about 3.1%.
VDR inhibitor – Inhibitors of the vitamin D receptor (VDR): qHTS | Potency, µM, without a hit: max response, negative = inhibition, actives largely listed as inhibitors | VDR-SRC2-3 peptide fluorescence polarization, 2 h | actives 0.93% (n = 400,000) | Vitamin D3 receptor (Homo sapiens), P11473; note: % is set by controls: 0 for no effect and ±100 for the full control effect
Target sequence (P11473 whole entry, looked up): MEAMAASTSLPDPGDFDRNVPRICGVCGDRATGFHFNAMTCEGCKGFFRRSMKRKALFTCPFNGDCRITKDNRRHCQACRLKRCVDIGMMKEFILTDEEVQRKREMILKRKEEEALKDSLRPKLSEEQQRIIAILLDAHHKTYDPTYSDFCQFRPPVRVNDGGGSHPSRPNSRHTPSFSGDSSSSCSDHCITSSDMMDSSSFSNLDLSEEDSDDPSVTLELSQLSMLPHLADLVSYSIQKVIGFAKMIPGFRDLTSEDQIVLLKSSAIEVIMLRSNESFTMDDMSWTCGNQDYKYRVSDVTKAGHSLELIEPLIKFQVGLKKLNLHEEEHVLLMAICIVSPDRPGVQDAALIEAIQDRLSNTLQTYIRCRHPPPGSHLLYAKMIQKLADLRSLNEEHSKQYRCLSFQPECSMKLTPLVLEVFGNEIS
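Signal is fluorescence polarization, reporting how far test compounds block the interaction of VDR with the SRC2-3 coregulator peptide after a 2 h room-temperature incubation.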
Pin1 inh – qHTS Assay to Find Inhibitors of Pin1. Potency, µM (top dose mostly 115 µM), without a hit: at the top dose activity, negative = inhibition, hits mostly inhibitors. Peptidyl-prolyl cis-trans isomerase NIMA-interacting 1 (Homo sapiens), Q13526. AID 504891, 2011. actives 0.009% (n = 390,000). Pin1 FP peptide displacement, HiFluor488, 10 min; active = well fitted inhibition curve with a large enough effect in the polarisation, with a control signal flat, not every such curve was filed as active; inconclusive = small, poorly fitted or top-dose-only effect, or effect the other way, or a change in a side signal; inactive = no such curve, though single readings can be large or run the other way; the % refers to the polarisation; note: % is set by controls: 0 for no effect and ±100 for the full control effect
Target sequence (Q13526 whole entry, looked up): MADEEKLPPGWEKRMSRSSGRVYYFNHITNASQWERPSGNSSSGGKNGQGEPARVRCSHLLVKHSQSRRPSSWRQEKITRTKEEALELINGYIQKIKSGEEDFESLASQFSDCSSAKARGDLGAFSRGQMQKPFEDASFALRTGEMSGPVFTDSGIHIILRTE
Tb PFK inh – qHTS Assay to Find Inhibitors of T. brucei phosphofructokinase; Potency, µM (doses to about 57.5 µM), without a hit: top-dose activity, negative = inhibition, most hits filed as inhibitors; ATP-dependent 6-phosphofructokinase (Trypanosoma brucei brucei), O15648; actives 0.17% (n = 330,000); T. brucei PFK, ADP-Glo luminescence;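 note: 0% = uninhibited 1x PFK enzyme wells and -100% = no-enzyme wells; nearly all actives have a fitted effect of over 60% in size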
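PFK 1.25 nM, F6P 0.5 mM, ATP 0.1 mM, 0.1 M TEA pH 8.0, 5 mM MgCl2, 0.01% Tween20, 0.1% BSA; 45 min RT. ADP-Glo readout. qHTS titration up to 57 uM; curves fitted, compounds curve-classed.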
S-ASM inh – Inhibitors of Secretory Acid Sphingomyelinase (S-ASM): qHTS; Sphingomyelin phosphodiesterase (Homo sapiens), P17405; actives 0.006% (n = 340,000); Potency, µM (titrated, usually from 57.5 µM), for inactives: at the top dose activity change, negative = inhibition, usual class: inhibitors; placental ASM, HMU-PC fluorogenic substrate, 60 min
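Human placenta-derived ASM enzyme was preincubated with compound for 10 minutes at room temperature, then given fluorogenic substrate HMU-PC0 (9 uM final) for 60 minutes at 37 °C; a pH 10 stop preceded fluorescence reading at Ex 386/Em 447 nm.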
PLK1 PBD block – qHTS for Inhibitors of PLK1-PDB (polo-like kinase 1 - polo-box domain): Primary Screen. Serine/threonine-protein kinase PLK1 (Homo sapiens), P53350. Plk1 PBD binding of FITC phosphopeptide, fluorescence polarization. Potency, µM, inactives show max response, negative = inhibition, usual class: inhibitors. actives 2.8% (n = 360,000). AID 720504, 2013; note: series mostly up to about 57 µM; % is set by controls: 0 for no effect and ±100 for the full control effect; nearly all actives have a fitted effect of over 65% in size
TDP1 inh – qHTS Assay for Inhibitors of Tyrosyl-DNA Phosphodiesterase (TDP1); Tyrosyl-DNA phosphodiesterase 1 (Homo sapiens), Q9NUW8; recombinant TDP1, AlphaScreen DNA substrate cleavage; Potency, µM (series often up to 130 µM), for inactives: at the highest dose activity change, negative = inhibition, actives largely listed as inhibitors; actives 0.28% (n = 350,000); AID 485290, 2010; note: % is set by controls: 0 for no effect and ±100 for the full control effect; nearly all actives have a fitted effect of over 40% in size
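Recombinant E. coli-expressed Tdp1 (1 nM) preincubated with compound 15 min at RT, then 5'-biotin/3'-phosphotyrosine-FITC DNA substrate (15 nM) added for 5 min. AlphaScreen beads (10 ug/ml) added, 10 min RT; tyrosine-FITC cleavage read as signal loss.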
* marks the source's active call; other numbers are inactive results. Unless noted, calls come from the whole dose curve; as a rule, active = well fitted curve in the direction sought with a large enough effect; inconclusive = small, poorly fitted or top-dose-only effect, or another doubt; inactive = no such curve, though single readings can be large; an effect the other way counts as inactive or inconclusive. Potency is the fitted concentration of half-maximal effect.

What do the screens show for `Oc1c(Br)cc(C2N=C(c3ccccc3)NO2)cc1Br` (stereo not drawn)?
VDR inhibitor: -6.9%; Pin1 inh: 5.4%; Tb PFK inh: 0.0%; S-ASM inh: -5.3%; PLK1 PBD block: 11.9µM*

Results for CCN(CC)C(=S)SCC(=O)c1ccccc1 ?
VDR inhibitor: 17.1%; Pin1 inh: -0.8%; Tb PFK inh: -1.4%; S-ASM inh: 9.4%; PLK1 PBD block: -7.8%; TDP1 inh: -10.1%

What do the screens show for `C#CC[N+](C)(C)CCCCCCCCC`?
VDR inhibitor: -16.6%; Pin1 inh: -4.0%; Tb PFK inh: 2.0%; S-ASM inh: 3.9%; PLK1 PBD block: 37.7µM*; TDP1 inh: 1.8%

What do the screens show for `Oc1ccc(C2C=C(c3ccc(F)cc3)Nc3ncnn32)cc1` (stereo not drawn)?
VDR inhibitor: -9.2%; Pin1 inh: inconclusive; Tb PFK inh: -0.5%; S-ASM inh: 16.6%; PLK1 PBD block: inconclusive; TDP1 inh: 8.6%

What do the screens show for `CCCC(C(=O)NCC1CCCO1)N(Cc1ccco1)C(=O)CNS(=O)(=O)c1ccc(F)cc1` (stereo not drawn)?
VDR inhibitor: -12.8%; Pin1 inh: -4.5%; Tb PFK inh: -15.6%; S-ASM inh: -0.8%; PLK1 PBD block: 15µM*; TDP1 inh: 0.0%

How did CC(C)C(=O)NC(=S)Nc1sc2c(c1C(N)=O)CCCC2 do in these assays?
VDR inhibitor: inconclusive; Pin1 inh: 16.2%; Tb PFK inh: -11.9%; S-ASM inh: -1.3%; PLK1 PBD block: 18.9µM*; TDP1 inh: -2.6%

Results for Fc1ccc(C2=Nn3c(nnc3-c3ccco3)SC2)cc1 ?
VDR inhibitor: -7.9%; Pin1 inh: -8.0%; Tb PFK inh: -8.8%; S-ASM inh: 1.1%; PLK1 PBD block: -9.2%; TDP1 inh: 6.8%

Results for CCN(c1ccc(C)cc1C)S(=O)(=O)c1nnc(NC(=O)c2ccccc2OC)s1 ?
VDR inhibitor: 12.2%; Pin1 inh: 0.0%; TDP1 inh: 0.0%

Results for COc1cc(OC)c2c(c1C(CCN1CCN(c3ccccc3)CC1)c1ccc(N(C)C)cc1)OC(=O)CC2c1ccc(N(C)C)cc1 (stereo not drawn) ?
VDR inhibitor: -5.7%; Pin1 inh: 15.3%; TDP1 inh: 25.6%

Results for NCCOc1ccccc1-c1ccccc1 ?
VDR inhibitor: 2.2%; Pin1 inh: 3.4%; Tb PFK inh: -1.6%; S-ASM inh: -0.6%; PLK1 PBD block: -3.6%; TDP1 inh: 2.0%

Results for Cc1cc(C)n(-c2nc3sc4c(c3c3nnc(SCC(N)=O)n23)CC(C)(C)OC4)n1 ?
VDR inhibitor: 9.5%; Pin1 inh: 4.1%; Tb PFK inh: -2.5%; S-ASM inh: 12.0%; PLK1 PBD block: -1.2%; TDP1 inh: 2.4%

What do the screens show for `BrC(=C\c1ccccc1)/C=N/N1CCN(c2ccccc2)CC1`?
VDR inhibitor: 79.4µM*; Pin1 inh: -0.3%; Tb PFK inh: -1.4%; S-ASM inh: 2.1%; PLK1 PBD block: -25.6%; TDP1 inh: -1.2%

How did O=C(CSc1nc(-c2ccccc2)ns1)NCC1CCCO1 (stereo not drawn) do in these assays?
VDR inhibitor: -27.8%; Pin1 inh: 1.4%; Tb PFK inh: -5.5%; S-ASM inh: -0.4%; PLK1 PBD block: 15µM*

Results for CS(=O)(=O)c1ccc2nc(NC(=O)C3CC(=O)N(c4ccccc4)C3)sc2c1 (stereo not drawn) ?
VDR inhibitor: inconclusive; Pin1 inh: -1.3%; Tb PFK inh: -5.3%; S-ASM inh: -11.0%; PLK1 PBD block: 29.9µM*; TDP1 inh: 9.1%

How did COc1ccc(N2Cc3cccc(C(=O)Nc4cc(C)cc(C)c4)c3C2=O)cc1 do in these assays?
VDR inhibitor: -7.7%; Pin1 inh: inconclusive; TDP1 inh: -5.8%

Results for N#Cc1c(NC(=O)c2nc3ncccn3n2)sc2c1CCCCC2 ?
VDR inhibitor: 6.3%; Pin1 inh: -2.6%; Tb PFK inh: -0.3%; S-ASM inh: -4.2%; PLK1 PBD block: -16.9%; TDP1 inh: 0.0%

How did O=c1[nH]c(=O)c2nc3c4ccccc4c4ccccc4c3nc2[nH]1 do in these assays?
VDR inhibitor: -24.3%; Pin1 inh: inconclusive; Tb PFK inh: -0.9%; S-ASM inh: 276.3%; PLK1 PBD block: 21.2µM*

Results for CCC(=O)Oc1c(Sc2ccc(Cl)cc2)c(C)nn1-c1ccccc1 ?
VDR inhibitor: 79.4µM*; Pin1 inh: 23.3%; TDP1 inh: 11.8%

What do the screens show for `CC1CCN(S(=O)(=O)N2CCCC(C(=O)NCc3ccc(F)cc3)C2)CC1` (stereo not drawn)?
VDR inhibitor: 79.4µM*; Pin1 inh: inconclusive; Tb PFK inh: 0.6%; S-ASM inh: 1.6%; PLK1 PBD block: 26.7µM*; TDP1 inh: 2.5%

What do the screens show for `Fc1ccccc1/C=N/n1c(COc2ccccc2)n[nH]c1=S`?
VDR inhibitor: -5.6%; Pin1 inh: 2.7%; Tb PFK inh: inconclusive; S-ASM inh: -10.0%; PLK1 PBD block: 23.8µM*

Results for CCOC(=O)C1=C(C)N(c2ccccc2)C(=O)/C1=C\c1ccc(O)c(OC)c1 ?
VDR inhibitor: inconclusive; Pin1 inh: -6.3%; Tb PFK inh: inconclusive; S-ASM inh: -20.0%; PLK1 PBD block: inconclusive

How did O=C(CCCN1C(=O)/C(=C/c2ccccc2Cl)SC1=S)NCCCN1CCOCC1 do in these assays?
VDR inhibitor: -3.6%; Pin1 inh: 18.6%; Tb PFK inh: 0.6%; S-ASM inh: -11.8%; PLK1 PBD block: -25.1%; TDP1 inh: 9.7%

What do the screens show for `CN(Cc1ccco1)c1ccnc(-c2cccc(C#N)c2)n1`?
VDR inhibitor: 35.5µM*

What do the screens show for `Nc1c(C(=O)O)cnc2c(-c3ccc(Cl)cc3)cnn12`?
VDR inhibitor: -0.7%; Pin1 inh: -0.6%; Tb PFK inh: -2.0%; S-ASM inh: 9.4%; PLK1 PBD block: inconclusive; TDP1 inh: 6.3%

How did NC(=O)c1c(NC(=O)CN2CCCC2)sc2c1CCCC2 do in these assays?
VDR inhibitor: inconclusive; Pin1 inh: 3.7%; Tb PFK inh: -0.4%; S-ASM inh: -0.4%; PLK1 PBD block: 2.99µM*; TDP1 inh: 2.3%

What do the screens show for `O=C(CSc1nc2ccccc2s1)N1CCCCC1`?
VDR inhibitor: -0.3%; Pin1 inh: 3.2%; Tb PFK inh: -4.5%; S-ASM inh: 0.0%; PLK1 PBD block: 15µM*; TDP1 inh: 2.3%

Results for O=C(O)CSc1nnnn1C1CCCCC1 ?
VDR inhibitor: 70.8µM*; Pin1 inh: -5.6%; Tb PFK inh: 0.0%; S-ASM inh: -4.4%; PLK1 PBD block: 15µM*; TDP1 inh: 6.2%

Screening data: PubChem BioAssay, National Center for Advancing Translational Sciences (NCATS)
